# Data reported in ChEMBL document CHEMBL1961873, “Compounds: GSK PKIS; Assays: Nanosyn kinase panel” (2012).
# Where “and” joins values, the source holds several entries; their conditions need not be identical. Equal values may be shown once.
# Tests used:
# [1] = molecular target: Serine/threonine-protein kinase 26 (Homo sapiens) (UniProt Q9P289); conditions: at 1 µM;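 note: mean inhibition of MST4 kinase activity, reported from the GSK PKIS inhibitor-set screening panel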
# [2] = molecular target: Serine/threonine-protein kinase PAK 1 (Homo sapiens) (UniProt Q13153); conditions: at 0.1 µM
# Chain of Serine/threonine-protein kinase PAK 1 (Homo sapiens) (Q13153 whole entry): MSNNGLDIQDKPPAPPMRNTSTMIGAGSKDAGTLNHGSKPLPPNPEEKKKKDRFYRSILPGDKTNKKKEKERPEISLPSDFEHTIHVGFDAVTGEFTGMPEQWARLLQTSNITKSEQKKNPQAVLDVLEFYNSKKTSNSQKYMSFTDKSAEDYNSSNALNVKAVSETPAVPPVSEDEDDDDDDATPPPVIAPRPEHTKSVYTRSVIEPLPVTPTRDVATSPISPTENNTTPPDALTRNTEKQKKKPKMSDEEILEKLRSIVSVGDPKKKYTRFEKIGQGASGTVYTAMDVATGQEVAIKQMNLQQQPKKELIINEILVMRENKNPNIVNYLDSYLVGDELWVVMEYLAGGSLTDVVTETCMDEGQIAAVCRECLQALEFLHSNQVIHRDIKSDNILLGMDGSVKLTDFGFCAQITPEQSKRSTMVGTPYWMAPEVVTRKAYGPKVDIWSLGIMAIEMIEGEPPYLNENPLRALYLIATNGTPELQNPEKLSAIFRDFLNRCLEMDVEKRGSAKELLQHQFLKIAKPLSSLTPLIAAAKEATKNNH
# [3] = molecular target: Serine/threonine-protein kinase PAK 1 (Homo sapiens) (UniProt Q13153); conditions: at 1 µM
# [4] = molecular target: Serine/threonine-protein kinase PAK 2 (Homo sapiens) (UniProt Q13177); conditions: at 0.1 µM
# Chain of Serine/threonine-protein kinase PAK 2 (Homo sapiens) (Q13177 whole entry): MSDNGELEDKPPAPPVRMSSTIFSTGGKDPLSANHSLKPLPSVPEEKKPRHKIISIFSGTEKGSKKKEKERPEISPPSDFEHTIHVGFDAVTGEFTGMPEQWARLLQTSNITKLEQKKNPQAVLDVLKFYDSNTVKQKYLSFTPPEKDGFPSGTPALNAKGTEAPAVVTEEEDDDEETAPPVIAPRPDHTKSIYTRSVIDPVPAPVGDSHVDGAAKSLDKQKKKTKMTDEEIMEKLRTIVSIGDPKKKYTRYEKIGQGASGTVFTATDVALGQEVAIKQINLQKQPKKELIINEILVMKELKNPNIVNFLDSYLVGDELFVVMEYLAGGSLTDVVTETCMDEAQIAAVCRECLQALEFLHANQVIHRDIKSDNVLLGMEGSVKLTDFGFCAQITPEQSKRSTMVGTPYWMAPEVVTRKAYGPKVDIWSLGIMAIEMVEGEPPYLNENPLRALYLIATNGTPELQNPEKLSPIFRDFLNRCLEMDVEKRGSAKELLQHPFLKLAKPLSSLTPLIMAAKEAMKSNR
# [5] = molecular target: Serine/threonine-protein kinase PAK 2 (Homo sapiens) (UniProt Q13177); conditions: at 1 µM
# [6] = molecular target: Serine/threonine-protein kinase PAK 3 (Homo sapiens) (UniProt O75914); conditions: at 0.1 µM
# Chain of Serine/threonine-protein kinase PAK 3 (Homo sapiens) (O75914 whole entry, looked up): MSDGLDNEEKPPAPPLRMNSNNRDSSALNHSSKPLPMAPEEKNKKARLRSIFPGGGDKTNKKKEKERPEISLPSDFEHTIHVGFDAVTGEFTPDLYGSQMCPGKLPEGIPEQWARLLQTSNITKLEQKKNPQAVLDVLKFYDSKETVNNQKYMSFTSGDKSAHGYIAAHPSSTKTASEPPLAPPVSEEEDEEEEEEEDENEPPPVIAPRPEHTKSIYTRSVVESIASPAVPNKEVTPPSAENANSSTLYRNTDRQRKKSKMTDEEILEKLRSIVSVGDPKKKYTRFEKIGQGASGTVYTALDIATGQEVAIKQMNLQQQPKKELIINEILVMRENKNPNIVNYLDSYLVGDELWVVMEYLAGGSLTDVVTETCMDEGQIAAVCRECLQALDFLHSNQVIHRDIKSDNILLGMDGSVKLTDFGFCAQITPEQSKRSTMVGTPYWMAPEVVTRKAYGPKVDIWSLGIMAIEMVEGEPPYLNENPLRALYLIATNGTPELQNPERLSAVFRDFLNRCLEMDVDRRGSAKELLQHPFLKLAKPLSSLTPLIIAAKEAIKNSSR
# [7] = molecular target: Serine/threonine-protein kinase PAK 3 (Homo sapiens) (UniProt O75914); conditions: at 1 µM
# [8] = molecular target: Serine/threonine-protein kinase PAK 5 (Homo sapiens) (UniProt Q9P286); conditions: at 0.1 µM
# Chain of Serine/threonine-protein kinase PAK 5 (Homo sapiens) (Q9P286 whole entry, looked up): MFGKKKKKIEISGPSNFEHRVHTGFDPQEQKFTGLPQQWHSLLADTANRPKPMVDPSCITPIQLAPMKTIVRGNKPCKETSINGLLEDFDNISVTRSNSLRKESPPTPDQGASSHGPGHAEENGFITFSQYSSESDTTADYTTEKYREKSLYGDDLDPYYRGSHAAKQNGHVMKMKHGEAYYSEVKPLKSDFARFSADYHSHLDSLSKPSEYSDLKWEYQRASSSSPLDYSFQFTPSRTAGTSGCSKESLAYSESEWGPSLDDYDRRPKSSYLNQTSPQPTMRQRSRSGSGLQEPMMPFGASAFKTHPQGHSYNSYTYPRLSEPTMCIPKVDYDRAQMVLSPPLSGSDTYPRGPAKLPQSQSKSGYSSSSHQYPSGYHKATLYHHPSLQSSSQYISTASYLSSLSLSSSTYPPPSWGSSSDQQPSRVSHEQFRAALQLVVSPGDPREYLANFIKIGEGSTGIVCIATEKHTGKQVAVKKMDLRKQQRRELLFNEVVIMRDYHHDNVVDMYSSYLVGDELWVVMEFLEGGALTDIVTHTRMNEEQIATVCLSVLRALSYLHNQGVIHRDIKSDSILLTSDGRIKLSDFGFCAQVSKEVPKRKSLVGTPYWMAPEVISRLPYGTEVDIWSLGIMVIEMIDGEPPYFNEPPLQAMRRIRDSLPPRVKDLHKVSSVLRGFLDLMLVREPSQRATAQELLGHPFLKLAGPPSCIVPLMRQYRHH
# [9] = molecular target: Serine/threonine-protein kinase PAK 5 (Homo sapiens) (UniProt Q9P286); conditions: at 1 µM
# [10] = molecular target: Serine/threonine-protein kinase PAK 6 (Homo sapiens) (UniProt Q9NQU5); conditions: at 0.1 µM;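 note: mean PAK6 inhibition reported from the GSK PKIS screen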
# Chain of Serine/threonine-protein kinase PAK 6 (Homo sapiens) (Q9NQU5 whole entry, looked up): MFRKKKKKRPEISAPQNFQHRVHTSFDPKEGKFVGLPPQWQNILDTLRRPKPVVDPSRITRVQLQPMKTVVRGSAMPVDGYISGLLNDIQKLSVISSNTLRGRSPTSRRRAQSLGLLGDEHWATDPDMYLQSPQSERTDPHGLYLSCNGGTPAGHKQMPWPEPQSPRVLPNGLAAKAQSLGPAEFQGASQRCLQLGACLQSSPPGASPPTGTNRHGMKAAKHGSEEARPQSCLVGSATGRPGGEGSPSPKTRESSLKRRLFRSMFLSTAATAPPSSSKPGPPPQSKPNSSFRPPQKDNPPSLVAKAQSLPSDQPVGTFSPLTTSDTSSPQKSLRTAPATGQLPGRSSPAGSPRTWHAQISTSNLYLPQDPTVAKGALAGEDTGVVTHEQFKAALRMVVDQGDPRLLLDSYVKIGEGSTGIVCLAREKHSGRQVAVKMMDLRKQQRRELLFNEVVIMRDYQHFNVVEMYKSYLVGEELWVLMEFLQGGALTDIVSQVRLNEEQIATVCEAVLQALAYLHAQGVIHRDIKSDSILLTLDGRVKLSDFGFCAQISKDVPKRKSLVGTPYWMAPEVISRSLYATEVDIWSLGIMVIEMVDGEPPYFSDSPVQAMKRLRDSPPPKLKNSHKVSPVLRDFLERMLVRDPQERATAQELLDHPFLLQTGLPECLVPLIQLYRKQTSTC
# Chain of Serine/threonine-protein kinase 26 (Homo sapiens) (Q9P289 2-416 limits assumed): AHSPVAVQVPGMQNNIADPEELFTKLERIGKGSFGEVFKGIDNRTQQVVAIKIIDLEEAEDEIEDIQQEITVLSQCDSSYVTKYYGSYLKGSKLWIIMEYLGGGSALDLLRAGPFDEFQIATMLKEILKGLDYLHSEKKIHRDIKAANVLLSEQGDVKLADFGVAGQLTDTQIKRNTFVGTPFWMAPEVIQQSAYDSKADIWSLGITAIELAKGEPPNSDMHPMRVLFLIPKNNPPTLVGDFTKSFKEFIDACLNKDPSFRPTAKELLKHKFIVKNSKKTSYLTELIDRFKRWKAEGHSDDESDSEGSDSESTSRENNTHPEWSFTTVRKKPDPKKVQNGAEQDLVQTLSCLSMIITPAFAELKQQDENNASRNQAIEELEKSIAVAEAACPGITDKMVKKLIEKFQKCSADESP
Structure (SMILES),inhibition [1],inhibition [2],inhibition [3],inhibition [4],inhibition [5],inhibition [6],inhibition [7],inhibition [8],inhibition [9],inhibition [10]
Cc1cc(O)cc(C)c1/C=C/c1cncc(C(=O)OC(C)(C)C)c1,2.31%,5.41%,2.7%,-0.11%,0.96%,2.25%,2.76%,0.52%,4.26%,2.02%
O=C1Nc2ccccc2/C1=C1\CCc2cc(O)ccc21,-7.51%,7.55%,7.72%,2.86%,3.05%,5.7%,6.44%,0.23%,1.47%,-1.41%
CC1=C(C(=O)Nc2ccc3[nH]nc(C)c3c2)C(c2ccc(C(F)(F)F)cc2)CC(=O)N1 (stereo not given),-2.31%,4.1%,3.72%,1.78%,1.55%,2.35%,2.95%,10.3%,-2.13%,-0.15%
CS(=O)(=O)CCNCc1ccoc1-c1ccc2ncnc(Nc3ccc(OCc4ccccc4)cc3)c2c1,-0.88%,-2.84%,-0.82%,-0.75%,-2.34%,-3.57%,-0.05%,-0.34%,3.51%,-5.6%
NS(=O)(=O)c1cccc(N/C=C2\C(=O)Nc3ccccc32)c1,-1.86%,5.24%,8.78%,1.76%,2.04%,4.81%,4.94%,-8.13%,-8.7%,3.85%
COc1cc(N2CCN(C(C)C)CC2)ccc1Nc1nc(Nc2cccc(F)c2C(=O)O)c2cc[nH]c2n1,2.17%,6.19%,5.79%,1.31%,2.49%,4.37%,4.9%,3.7%,4.16%,0.22%
NS(=O)(=O)c1ccc(N/N=C2\C(=O)Nc3ccc(C(=O)NCc4ccncc4)cc32)cc1,6.51%,4.25%,4.68%,2.01%,2.49%,4.5%,4.65%,9.16%,11.3%,-4.52%
c1ccc(-c2n[nH]cc2-c2ccnc(-c3ccc(OCCn4ccnc4)cc3)c2)nc1,3.16%,1.76%,3.78%,-0.68%,0.37%,-0.22%,-2.41%,-0.74%,4.05%,-3.76%
Nc1nonc1-c1nc2cnccc2n1C1CC1,-0.64% and -0.44%,6.95% and 4.45%,7.1% and 6.44%,3.23% and 1.09%,2.18% and 0.82%,4.18% and 2.78%,5.29% and 3.12%,0.47% and 4.24%,1.66% and 0.23%,7.48% and 3.54%
CNC(=O)c1sc(-n2cnc3cc(OC)c(OC)cc32)cc1OCc1ccccc1C(F)(F)F,4.9%,2.95%,1.15%,0.12%,0.57%,4.1%,2.98%,1.27%,0.17%,-2.28%
Fc1ccc(Nc2nccc(-c3c(-c4ccc(C(F)(F)F)cc4)nn4ncccc34)n2)cc1F,-0.83%,4.75%,4.66%,1.92%,2.47%,3.13%,3.25%,-0.66%,-1.33%,0.92%
Cc1nnc(-c2cccc(-c3ccc(C(=O)NCC4CC4)cc3)c2)o1,0.39%,9.41%,10.5%,2.54%,3.86%,7.07%,5.35%,4.12%,2.3%,4.58%
COc1ccc(Nc2ncc(-c3ccccc3)o2)cc1OC,-5.3%,0.24%,1.35%,0.18%,0.91%,-0.05%,0.75%,-8.21%,-5.61%,8.32%
NS(=O)(=O)c1ccc(N/N=C2\C(=O)Nc3cccc(CCc4ccncc4)c32)cc1,9.93%,1.58%,2.13%,0.84%,0.54%,0.06%,0.66%,1.07%,3.39%,-5.12%
Cc1cc(O)cc(C)c1/C=C/c1cncc(C(N)=O)c1,-0.01%,1.07%,3.22%,0.07%,-0.24%,2.43%,2.79%,9.11%,0.51%,9.09%
CN(C)CCNC(=O)Nc1ccc(N(C)c2ccnc(Nc3ccc(CS(C)(=O)=O)cc3)n2)cc1,-2.49%,4.61%,9.49%,1.79%,2.9%,3.73%,4.29%,1.15%,6.27%,-1.56%

Structure (SMILES),inhibition [1],inhibition [2],inhibition [3],inhibition [4],inhibition [5],inhibition [6],inhibition [7],inhibition [8],inhibition [9],inhibition [10]
COc1ccccc1-c1cc(/C=C2\C(=O)Nc3ncc(Br)cc32)cc(Br)c1O,13.5%,6.7%,6.23%,1.92%,2.48%,4.55%,5.35%,0.29%,0.44%,-1.24%
CCn1c(-c2nonc2N)nc2cncc(C(=O)NCCNC)c21,-4.29%,6.24%,7.29%,1.98%,2.75%,5.11%,5.12%,3.97%,7.69%,0.36%
Nc1ncnc2occ(-c3ccc(NC(=O)Nc4cc(C(F)(F)F)ccc4F)cc3)c12,1.08% and -2.02%,3.44% and -1.9%,4.36% and -1.17%,0.88% and -1%,1.23% and -1.68%,2.44% and -2.03%,1.87% and -1.59%,-0.44% and -3.26%,-2.53% and -0.87%,1.24%
OCCCNc1nccc(-c2c(-c3ccc(F)cc3)nn3cc(C(F)(F)F)ccc23)n1,-0.53%,6.37%,5.57%,2.56%,2.03%,2.17%,3.68%,-4.85%,-5.58%,8.72%
N#Cc1ccc2c(-c3ccnc(NC4CC4)n3)c(-c3ccc(F)cc3)nn2c1,-1.31%,-1.35%,7.43%,0.74%,0.16%,1.37%,2.53%,1.73%,3.22%,-5.39%
CC1(C)CC(n2cnc(-c3ccc(F)cc3)c2-c2ccnc(N)n2)CC(C)(C)N1,-4.55%,0.1%,2.11%,-0.56%,0.36%,0.33%,0.79%,4.67%,0.79%,1.59%
COc1c(C(N)=O)cc(-c2ccc(Cl)cc2)cc1-c1ccc(S(N)(=O)=O)cc1,1.45%,6.68%,12.1%,2.72%,2.55%,4.51%,7.97%,6.72%,3.56%,-7.76%
FC(F)(F)CNc1nccc(-c2cnn3ncccc23)n1,-0.52%,0.97%,6.19%,0.24%,-0.87%,4.27%,3.14%,1.55%,1.35%,-2.63%
c1cnn2ncc(-c3ccnc(NCCCN4CCOCC4)n3)c2c1,-2.39%,6.37%,4.03%,1.39%,0.34%,3.11%,3.78%,2.65%,1.01%,-0.41%
COc1cccc(-n2ncc3c(N/N=C/c4ccc(C(=O)NCCN(C)C)cc4)ncnc32)c1,0.63%,7.17%,5.32%,1.01%,1.56%,2.69%,3.69%,12.8%,7.55%,1.68%
Nc1nccc(-c2c(-c3ccc(F)cc3)ncn2C2CCNCC2)n1,5.19% and 1.66%,-3.53% and -3.93%,-2.75% and -0.14%,-3.09% and 0.25%,-2.02% and 1.56%,-4.58% and -1.23%,-3.86% and -0.28%,-9.21% and 0.56%,-3.77% and 2.85%,-8.03% and 2.08%
CC(C)c1ccc(-c2cc(-c3c[nH]nc3-c3ccccn3)ccn2)cc1,3.31%,1.09%,-1.39%,0.93%,-0.21%,-0.3%,0.21%,-1.29%,-0.36%,2.8%
COC(=O)Nc1nc2ccc(Oc3ccc(NC(=O)Nc4cc(C(F)(F)F)ccc4F)cc3)cc2s1,1.71%,-2.89%,1.52%,-1.5%,-0.42%,-1.09%,0.28%,0.53%,-1.37%,2.82%
O=C(O[C@H]1CN[C@H](C#Cc2cc3ncnc(Nc4ccc5c(cnn5Cc5ccccc5)c4)c3s2)C1)N1CCOCC1,2.02%,2.28%,0.73%,-1.9%,-1.35%,-0.09%,0.69%,-0.12%,-1.71%,3.43%
COc1ccc2ncn(-c3cc(O[C@H](C)c4ccccc4C(F)(F)F)c(C(N)=O)s3)c2c1,13.1%,-0.34%,2.49%,-1.58%,-0.3%,-2.52%,0.02%,-6.5%,-1.3%,-7.06%
